# PubChem BioAssay AID602248 (The Scripps Research Institute Molecular Screening Center, 2012)
# In all, about 360,000 compounds went through this assay and about 1,700 (0.47%) were called active. Rule as the data show it: active = activation above about 15%; inactive = the rest. Shown is part of a subset that was picked to be rich in actives.
# Assay: counter-screen for M1 agonists: effect in parental CHO-K1 cells (AID 602248);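 also: untransfected CHO-K1 host cells lacking M1 receptor as counterscreen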
# Conditions: Fluo-8 calcium fluorescence, at 3 µM, hits give high values, scaled to maximal ATP response, vehicle zero
row,Structure (SMILES),activation
1,CN(c1ccccc1)S(=O)(=O)c1ccc(NC(=O)COc2ccccc2)cc1,7.3% (inactive)
2,Cc1ccccc1NC(=S)NC(=O)Cc1ccc(Cl)cc1,21.2% (active)
3,Cc1onc(-c2ccccc2)c1C(=O)NNC(=S)NC(=O)c1ccc(F)cc1,28.7% (active)
4,Nc1ccc2[nH]c(=S)sc2c1,0.51% (inactive)
5,CCOC(=O)N1C(=O)C[C@](Sc2ccc(C)cc2)(C(=O)OC)[C@H]1c1ccccc1,1.19% (inactive)
6,COCCN(C(=O)CCC(=O)Nc1nccs1)C(C(=O)NCCC(C)C)c1ccc(F)cc1 (stereo not given),0.22% (inactive)
7,COc1ccc(C2(C)NC(=O)N(CC(=O)c3ccc4c(c3)OCO4)C2=O)cc1 (stereo not given),9.33% (inactive)
8,CC(C)CCN1C(=O)c2ccc(C(=O)Nc3cccc(S(N)(=O)=O)c3)cc2C1=O,1.4% (inactive)
9,N#Cc1c(-c2ccc(F)cc2)cc(C2CC2)nc1SCC(=O)c1cccs1,0.07% (inactive)
10,CCCCN1C(=O)C(=O)N(CC(=O)Nc2cccc(C(C)=O)c2)C1=O,-0.29% (inactive)
11,O=C(Nc1cc(Cl)ccc1N1CCOCC1)c1ccc(N2CCCC2=O)cc1,1.09% (inactive)
12,Cc1ccc(/C=C(\C#N)C(=O)Nc2cccc3ncccc23)o1,2.57% (inactive)
13,O=C(NCc1cn2ccsc2n1)Nc1cccc(Cl)c1,0.23% (inactive)
14,CC1CCCCC12NC(=O)N(CC(=O)OCc1c(F)cccc1Cl)C2=O (stereo not given),21.8% (active)
15,COc1ccc(CN2C(=O)C(CC(=O)NC3CCCCC3)CC(C(=O)N3CCOCC3)=C2C)cc1 (stereo not given),0.65% (inactive)
16,O=C(CCCN1CCc2[nH]c3ccc(F)cc3c2C1)c1ccc(F)cc1,24% (active)
17,CC(=O)c1c(C)[nH]c(C(=O)OCC(=O)Nc2c(C)n(C)n(-c3ccccc3)c2=O)c1C,0.66% (inactive)
18,Cc1cccc(NC(=O)N2CCCCCC2)c1C,0.19% (inactive)
19,COc1ccc(Cl)cc1NC(=O)CN(C)Cc1ccc(OC)c(OC)c1,6.25% (inactive)
20,CN(C(=O)CN(CCO)CC(=O)N(C)C(C)(C)Cc1ccccc1)C(C)(C)Cc1ccccc1,30.2% (active)
21,O=C(NCc1ccco1)c1cccc(-c2ccc3nncn3c2)c1,0.29% (inactive)
22,O=C(NCCCN1CCN(c2ccc(F)cc2)CC1)Nc1ccc([N+](=O)[O-])cc1,15.1% (active)
23,Cc1cc(CN(C)C(=O)c2cc(COc3ccc(C)c(C)c3)on2)n[nH]1,1.86% (inactive)
24,O=C(CN(CC1CCCO1)C(=O)CNS(=O)(=O)c1ccc(F)cc1)NCc1ccco1 (stereo not given),1.1% (inactive)
25,CSc1ncccc1C(=O)Nc1nc2ccc(F)cc2s1,3.35% (inactive)
